Activity calls are given as the source filed them.
Key:
[1] = target: Albumin (Bos taurus) (UniProt P02769); assay: compounds binding labelled BSA control protein – biochemical, small-molecule microarray, Alexa647 label, 635/667 nm fluorescence, artefact control for SMM control protein annotation, profiling panel (AID 1118); conditions: BSA-A647 binding, fluorescence 635 nm, higher = more signal;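 also: score merges 667 nm emission intensity and signal-to-noise per printed compound spot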
[2] = probe aXIP binding to arrayed compounds – biochemical, NeuroSMM set, 635/667 nm fluorescence, primary screen (AID 1119); conditions: small-molecule microarray, higher = more signal, called active from +8 up or from −8 down;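 also: probe is the protein aXip251-270 applied at 1 µg/mL to compound-printed slides; binding of probe to printed compounds measured as 667 nm fluorescence plus signal to noise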
[3] = probe aNOTCH3 binding on compound microarray – biochemical, small-molecule microarray, 635/667 nm fluorescence, primary screen (AID 1120); conditions: higher = more signal;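 also: probe is a biotin-tagged antibody raised against NOTCH3 rather than NOTCH3 protein; score merges spot fluorescence near 667 nm with spot signal to noise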
[4] = probe aNOTCH2 binding on compound microarray – biochemical, small-molecule microarray, 635/667 nm fluorescence, primary screen (AID 1121); conditions: higher = more signal;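 also: score merges feature fluorescence read at 667 nm with its signal to noise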
[5] = target: Carbonic anhydrase 2 (Homo sapiens) (UniProt P00918); assay: compounds binding carbonic anhydrase 2 – biochemical, small-molecule microarray, Alexa647-labelled CAII, profiling panel (AID 1122); conditions: CAII-A647 binding fluorescence, higher = more signal
[6] = COS7 lysate on small-molecule microarray, probe aHis, 635 nm (AID 1123); conditions: COS7 cell lysate, fluorescence, higher = more signal;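 also: z-score combines 667nm fluorescence intensity with signal-to-noise per printed compound spot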
[7] = probe aLAP1 signal on lysate-treated microarray – cell lysate, small-molecule microarray, COS7 lysate, primary screen (AID 1124); conditions: probe aLAP1, fluorescence, higher = more signal;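 also: lysate comes from COS7 cells expressing LAP1 and is applied at 0.3 µg/mL; score merges spot fluorescence near 667 nm with signal-to-noise over triplicate slides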
[8] = test system: Sam68 (KHDRBS1); assay: compounds binding KHDRBS1 protein – biochemical, small-molecule microarray, 635 nm fluorescence, primary screen (AID 1125); conditions: higher = more signal;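 also: score merges 667 nm channel intensity with signal to noise over triplicate slides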
[9] = test system: Chordin-like protein 2 (CHRDL2); assay: compounds binding chordin-like 2 – biochemical, small-molecule microarray, 635 nm fluorescence, primary screen (AID 1126); conditions: fluorescence 635 nm, higher = more signal;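 also: printed compound slides probed with Chrdl2 protein at 4 µg/mL for 1 h at 4 C; score merges 667 nm emission intensity with signal to noise over three replicate slides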
[10] = target: Concanavalin-A (Canavalia ensiformis) (UniProt P02866); assay: compounds binding concanavalin A lectin – biochemical, small-molecule microarray, Alexa647 label, 635 nm, artefact control for SMM control protein annotation, primary screen (AID 1127); conditions: ConA-A647 binding fluorescence, higher = more signal;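 also: z combines 667 nm emission intensity with signal-to-noise across three replicate slides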
Chain of Concanavalin-A (Canavalia ensiformis) (P02866 whole entry, looked up): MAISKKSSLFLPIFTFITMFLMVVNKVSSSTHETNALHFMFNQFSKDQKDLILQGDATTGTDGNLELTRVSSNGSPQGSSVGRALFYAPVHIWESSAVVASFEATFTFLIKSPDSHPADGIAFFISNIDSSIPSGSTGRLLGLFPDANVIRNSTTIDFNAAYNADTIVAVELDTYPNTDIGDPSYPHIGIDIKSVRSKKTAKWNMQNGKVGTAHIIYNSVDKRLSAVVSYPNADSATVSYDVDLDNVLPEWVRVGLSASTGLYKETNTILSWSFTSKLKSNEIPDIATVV

[11] = compounds binding Alexa647 anti-His antibody – biochemical, small-molecule microarray, 635 nm fluorescence, artefact control for SMM control protein annotation, primary screen (AID 1128); conditions: higher = more signal;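 also: score merges feature fluorescence with signal-to-noise for each printed compound spot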
[12] = test system: Human papillomavirus type 1a E7 protein (residues 1-88); assay: HPV1a E7 small-molecule binders, primary screen, biochemical, small-molecule microarray, residues 1-88, 635 nm (AID 1129); conditions: small-molecule microarray binding, fluorescence 635 nm; higher = more signal
[13] = target: Focal adhesion kinase 1 (Homo sapiens) (UniProt Q05397); assay: PTK2 protein binding on printed compound slides – biochemical, small-molecule microarray, 635/667 nm fluorescence, BSA, DTT, primary screen (AID 1130); conditions: 635 nm fluorescence, higher = more signal;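 also: composite of spot emission at 667 nm and signal to noise over triplicate slides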
Chain of Focal adhesion kinase 1 (Homo sapiens) (Q05397 whole entry, looked up): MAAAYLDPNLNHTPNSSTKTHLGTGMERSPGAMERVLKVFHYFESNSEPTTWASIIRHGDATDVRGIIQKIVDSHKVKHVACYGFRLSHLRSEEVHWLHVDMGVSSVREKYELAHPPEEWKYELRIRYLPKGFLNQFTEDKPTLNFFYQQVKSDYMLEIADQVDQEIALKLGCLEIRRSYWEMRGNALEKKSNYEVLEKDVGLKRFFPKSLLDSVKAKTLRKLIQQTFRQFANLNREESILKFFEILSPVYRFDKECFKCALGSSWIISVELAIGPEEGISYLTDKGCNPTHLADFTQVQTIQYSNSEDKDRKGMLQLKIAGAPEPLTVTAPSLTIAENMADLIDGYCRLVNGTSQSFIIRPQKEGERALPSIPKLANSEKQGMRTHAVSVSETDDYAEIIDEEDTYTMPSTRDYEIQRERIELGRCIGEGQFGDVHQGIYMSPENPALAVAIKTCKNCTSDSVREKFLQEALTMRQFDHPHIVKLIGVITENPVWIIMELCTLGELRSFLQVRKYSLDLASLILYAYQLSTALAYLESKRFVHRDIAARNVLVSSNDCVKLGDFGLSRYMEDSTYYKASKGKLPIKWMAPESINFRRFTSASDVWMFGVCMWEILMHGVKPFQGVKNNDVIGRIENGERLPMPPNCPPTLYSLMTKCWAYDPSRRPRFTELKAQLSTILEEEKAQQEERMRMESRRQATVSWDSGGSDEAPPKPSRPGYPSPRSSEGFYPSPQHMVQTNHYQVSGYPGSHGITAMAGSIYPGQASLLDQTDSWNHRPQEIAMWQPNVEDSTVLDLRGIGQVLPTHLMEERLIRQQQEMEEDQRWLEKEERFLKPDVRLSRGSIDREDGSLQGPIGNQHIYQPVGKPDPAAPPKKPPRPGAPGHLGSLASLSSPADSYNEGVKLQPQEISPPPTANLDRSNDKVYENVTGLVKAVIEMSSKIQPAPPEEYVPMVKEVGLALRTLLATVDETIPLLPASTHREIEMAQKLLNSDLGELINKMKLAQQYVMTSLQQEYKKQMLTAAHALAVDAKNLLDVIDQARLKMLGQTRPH

[14] = test system: Fibrinogen (Alexa647-labelled); assay: Alexa647-fibrinogen binding to printed small molecules – biochemical, small-molecule microarray, 635/667 nm fluorescence, artefact control for SMM control-protein annotation, profiling panel (AID 1131); conditions: fibrinogen-A647 binding fluorescence, higher = more signal;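 also: z-score merges 667 nm fluorescence with per-spot signal-to-noise over triplicate slides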
[15] = target: Follistatin (Homo sapiens) (UniProt P19883); assay: FST protein binding to printed compounds – biochemical, small-molecule microarray, 635/667 nm fluorescence, primary screen (AID 1132); conditions: 635 nm fluorescence, higher = more signal
Chain of Follistatin (Homo sapiens) (P19883 whole entry, looked up): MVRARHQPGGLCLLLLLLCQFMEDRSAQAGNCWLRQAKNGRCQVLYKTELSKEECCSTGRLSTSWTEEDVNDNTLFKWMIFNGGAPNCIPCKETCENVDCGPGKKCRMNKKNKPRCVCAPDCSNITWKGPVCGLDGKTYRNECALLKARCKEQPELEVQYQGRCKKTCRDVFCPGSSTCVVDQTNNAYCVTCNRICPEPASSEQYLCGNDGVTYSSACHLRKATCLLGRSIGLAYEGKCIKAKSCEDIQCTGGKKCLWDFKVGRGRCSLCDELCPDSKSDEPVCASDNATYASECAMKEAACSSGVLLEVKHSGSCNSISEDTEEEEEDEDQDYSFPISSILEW

[16] = target: Fibroblast growth factor 2 (Homo sapiens) (UniProt P09038); assay: basic fibroblast growth factor binding to printed compounds – biochemical, small-molecule microarray, 635/667 nm fluorescence, primary screen (AID 1133); conditions: FGF2, fluorescence 635/667, higher = more signal
Chain of Fibroblast growth factor 2 (Homo sapiens) (P09038 whole entry, looked up): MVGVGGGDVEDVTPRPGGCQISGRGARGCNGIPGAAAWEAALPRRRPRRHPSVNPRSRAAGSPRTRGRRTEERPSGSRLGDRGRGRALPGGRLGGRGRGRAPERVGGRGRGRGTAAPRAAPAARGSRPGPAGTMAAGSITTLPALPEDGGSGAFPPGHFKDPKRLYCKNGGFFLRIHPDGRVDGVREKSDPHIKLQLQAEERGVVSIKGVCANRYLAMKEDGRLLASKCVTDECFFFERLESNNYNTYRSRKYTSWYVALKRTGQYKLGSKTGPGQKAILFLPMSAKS

[17] = JC-1 mitochondrial potential readout, lung cancer cells – cell-based, A549, JC-1 fluorescence, basal, 24 h, 100 nL, profiling panel (AID 1138); conditions: higher = more signal;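 also: A549 lung adenocarcinoma cells under basal conditions with no added stimulus; test concentration not given here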
[18] = test system: Lefty1; assay: Lefty1 protein binding to printed compounds – biochemical, small-molecule microarray, 635/667 nm fluorescence, primary screen (AID 1139); conditions: fluorescence 635/667, higher = more signal
[19] = test system: wheat germ agglutinin (Triticum aestivum), Alexa647-labelled; assay: Alexa647-WGA lectin binding to printed small molecules – biochemical, small-molecule microarray, 635/667 nm fluorescence, artefact control for SMM control-protein annotation, profiling panel (AID 1140); conditions: WGA-A647 binding, 635 nm fluorescence, higher = more signal;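 also: score merges 667 nm feature emission with signal to noise over triplicate slides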
[20] = target: Luciferin 4-monooxygenase (Photinus pyralis) (UniProt P08659); assay: inhibition of purified Photinus pyralis luciferase – biochemical, luminescence, purified enzyme, 2006 set, primary screen (AID 1141); conditions: purified firefly luciferase, SteadyGlo luminescence, 30 min; higher = more signal, called active from +8 up or from −8 down;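 also: cell-free assay with purified firefly luciferase at 100 ng per well in PBS; test concentration not given here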
Chain of Luciferin 4-monooxygenase (Photinus pyralis) (P08659 whole entry, looked up): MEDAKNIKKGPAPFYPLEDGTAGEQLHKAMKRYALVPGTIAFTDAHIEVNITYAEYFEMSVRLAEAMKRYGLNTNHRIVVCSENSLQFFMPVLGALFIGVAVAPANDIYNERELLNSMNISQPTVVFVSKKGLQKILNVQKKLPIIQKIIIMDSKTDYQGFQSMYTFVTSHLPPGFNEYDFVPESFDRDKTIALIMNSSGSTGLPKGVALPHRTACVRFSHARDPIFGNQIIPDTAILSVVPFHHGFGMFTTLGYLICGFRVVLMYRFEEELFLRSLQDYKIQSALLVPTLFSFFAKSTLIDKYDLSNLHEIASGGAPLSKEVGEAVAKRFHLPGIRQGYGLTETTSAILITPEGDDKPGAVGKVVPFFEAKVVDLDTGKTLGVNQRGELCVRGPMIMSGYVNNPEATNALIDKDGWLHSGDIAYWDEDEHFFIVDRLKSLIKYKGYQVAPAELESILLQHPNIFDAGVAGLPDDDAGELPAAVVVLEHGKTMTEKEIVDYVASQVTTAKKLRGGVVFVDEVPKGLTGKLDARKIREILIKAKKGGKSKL

Chain of Albumin (Bos taurus) (P02769 whole entry, looked up): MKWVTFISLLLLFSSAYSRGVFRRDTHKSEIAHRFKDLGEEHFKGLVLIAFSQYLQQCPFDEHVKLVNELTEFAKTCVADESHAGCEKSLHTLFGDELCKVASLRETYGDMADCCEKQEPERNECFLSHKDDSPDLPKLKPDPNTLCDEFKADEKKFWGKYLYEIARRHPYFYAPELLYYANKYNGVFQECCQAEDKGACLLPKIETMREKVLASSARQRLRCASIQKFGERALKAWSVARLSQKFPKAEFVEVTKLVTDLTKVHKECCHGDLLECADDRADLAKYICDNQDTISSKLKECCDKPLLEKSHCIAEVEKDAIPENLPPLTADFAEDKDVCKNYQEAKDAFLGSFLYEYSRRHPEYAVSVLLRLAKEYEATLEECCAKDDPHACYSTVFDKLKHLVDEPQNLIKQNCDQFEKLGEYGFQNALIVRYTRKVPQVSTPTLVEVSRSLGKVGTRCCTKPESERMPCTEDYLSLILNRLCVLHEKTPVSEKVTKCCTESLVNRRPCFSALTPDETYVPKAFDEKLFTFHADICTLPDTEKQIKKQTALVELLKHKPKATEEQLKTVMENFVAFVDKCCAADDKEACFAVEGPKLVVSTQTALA

| SMILES | composite z-score [1] | composite Z-score [2] | composite z-score [3] | composite z-score [4] | composite z-score [5] | composite z-score [6] | composite z-score [7] | composite z-score [8] | composite z-score [9] | composite z-score [10] | composite z-score [11] | composite z-score [12] | composite z-score [13] | composite z-score [14] | composite z-score [15] | composite z-score [16] | z-score [17] | composite z-score [18] | composite z-score [19] | z-score [20] |
| --- | --- | --- | --- | --- | --- | --- | --- | --- | --- | --- | --- | --- | --- | --- | --- | --- | --- | --- | --- | --- |
| COCCOC(=O)N1C(=O)[C@@]2(c3cc(C#CCCO)ccc31)[C@H](C(=O)N1CCN(c3ncccn3)CC1)[C@H]1C(=O)O[C@H](c3ccccc3)[C@H](c3ccccc3)N1[C@@H]2c1ccc(O)cc1 | 0.506 | 0.168 (inactive) | -0.236 | -0.245 | 0.244 | 1.4 | 0.298 | 1.29 | 0.182 | 0.983 | 2.17 | 1.22 | 1.19 | 0.928 | 0.577 | 0.088 | 1.35 | 0.413 | 0.613 | -0.979 (inactive) |
| C=CCC(OC(C)=O)[C@@H]1[C@@H](N(Cc2ccc(-c3ccccc3)cc2)C(=O)c2ccc(-c3ccccc3)cc2)c2cc(OCCCO)ccc2N1C(=O)c1ccc2ccccc2n1 (stereo not given in full) | -0.211 | -0.314 (inactive) | 0.195 | -0.12 | -0.0785 | -0.137 | 0.504 | 0.504 | 0.169 | -0.309 | -0.513 | 0.907 | 0.879 | -0.239 | 0.548 | 0.051 | 1.61 | -0.101 | 0.152 | -1.46 (inactive) |
| CN(C)C(=O)[C@]1(Cc2ccccc2)N=C(c2ccc(OCCCO)cc2)O[C@@H]1c1ccccc1 | 0.62 | 0.572 (inactive) | -0.046 | -0.0531 | 0.687 | 2.68 | 0.429 | 0.978 | -1.01 | 0.915 | 2.94 | 1.25 | 0.593 | 1 | 0.973 | -0.263 | 0.473 | -0.222 | 1.2 | -0.701 (inactive) |
| C=CCOC(=O)[C@H]1[C@@H]2C(=O)O[C@@H](c3ccccc3)[C@@H](c3ccccc3)N2[C@@H](c2ccc(OCCOC(=O)[C@@H]3C[C@@H]4C(=O)N[C@@H](Cc5ccccc5)C(=O)N4[C@@H]3c3ccc(O)cc3)cc2)[C@]12C(=O)Nc1ccccc12 | 0.527 | 0.129 (inactive) | 0.0382 | -0.181 | 0.67 | 1.74 | 0.509 | 1.3 | 1.11 | 1.16 | 1.78 | 1.19 | 1.53 | 0.911 | 1.32 | 1.33 | -1.15 | 0.948 | 1.2 | -0.497 (inactive) |
| COCCCN1C(=O)[C@@]2(Cc3ccccc31)c1ccccc1C(=O)N(Cc1ccccc1OC)[C@H]2c1ccc(CO)cc1 | 0.345 | 0.449 (inactive) | -0.147 | -0.101 | 0.799 | 0.374 | 1.34 | -0.0726 | -1.21 | 0.254 | -1.44 | -0.717 | -0.725 | 0.0715 | -1.07 | -0.665 | 0.0581 | -0.566 | -0.0303 | -0.522 (inactive) |
| NC(=O)NCC#Cc1ccc2c(c1)[C@]1(C(=O)N2)[C@H](C(=O)N2CCCCCCC2)[C@H]2C(=O)O[C@H](c3ccccc3)[C@H](c3ccccc3)N2[C@@H]1c1ccc(O)cc1 | 0.408 | -0.573 (inactive) | 1.38 | 0.796 | 0.341 | 1.2 | 0.624 | 1.07 | 1.2 | 1.09 | 0.0328 | 1.01 | 0.568 | 0.879 | 1.52 | 1.15 | -1.16 | 0.784 | 1.15 | -0.161 (inactive) |
| COc1ccc([Si](C)(C)[C@H]2[C@H](CCO)O[C@@]3(C(=O)N(Cc4ccc(N5CCOC5=O)cc4)c4ccccc43)[C@@H]2C)cc1 | 0.243 | -0.392 (inactive) | -0.0697 | -0.1 | 0.417 | 1.5 | 0.171 | 0.968 | -0.07 | 1.11 | 0.965 | 0.516 | 0.5 | 0.45 | -0.11 | -0.271 | 0.533 | 0.263 | 0.433 | -0.605 (inactive) |
| C=C(COC)/C(=C/C[C@H](OC(=O)c1ccncc1)c1ccc(OCCO)cc1)c1cc(C(=O)OC)ccc1OC | 0.401 | 0.3 (inactive) | 0.325 | -0.123 | 0.357 | 1.39 | 0.84 | 1.26 | 0.249 | 0.952 | 1.14 | 1.18 | 0.918 | 0.763 | 1.38 | 0.329 | -0.408 | 1.58 | 0.622 | -0.265 (inactive) |
| C[C@]1(C(=O)NCC(F)(F)F)c2ccccc2C(=O)N(Cc2ccc(OC(F)(F)F)cc2)[C@H]1c1ccc(CO)cc1 | 0.499 | -0.568 (inactive) | -0.179 | -0.171 | 0.481 | 0.751 | 0.0891 | 0.185 | -0.0339 | 0.422 | 0.781 | 0.269 | 0.273 | 0.0709 | 1.13 | 0.358 | -0.274 | 0.369 | 0.314 | -0.219 (inactive) |
| COCCCNC(=O)[C@@]1(Sc2ccc(C)cc2)CC(=O)N(C2CCCCC2)[C@@H]1c1ccc(CO)cc1I | 0.68 | 0.441 (inactive) | 0.145 | -0.0096 | 0.481 | 1.8 | 0.0839 | 1.25 | 0.818 | 1.07 | 1.74 | 1.18 | 0.737 | 0.922 | 1.09 | 0.659 | 0.816 | 0.136 | 0.814 | 0.235 (inactive) |
| COCCOC(=O)N1C(=O)[C@@]2(c3cc(C#CCCO)ccc31)[C@H](C(=O)N1CCc3cc(OC)c(OC)cc3C1)[C@H]1C(=O)O[C@H](c3ccccc3)[C@H](c3ccccc3)N1[C@@H]2c1ccccc1OCCO | 0.357 | 0.471 (inactive) | 0.285 | 0.0401 | 0.422 | 1.2 | 1.01 | 1.32 | 0.855 | 1.13 | 0.362 | 1.19 | 0.496 | 0.87 | 1.41 | 1.3 | -0.976 | 1.3 | 0.603 | 0.151 (inactive) |
